Each structure is given as a SMILES string. Where “and” joins values, the source holds several entries; their conditions need not be identical. Equal entries are not always repeated. Records with an inconclusive call do not appear. Some compounds were tested as several samples or in several runs, with calls that do not always agree. Calls of active or inactive are those of the source. Unless noted, calls follow the shape of the dose curve; as a rule, active = well fitted curve in the direction sought with a large enough effect; inconclusive = small, poorly fitted or top-dose-only effect, or another doubt; inactive = no such curve, though single readings can be large; an effect the other way counts as inactive or inconclusive.

Assay [1] has as its target Alpha-galactosidase (Coffea arabica) (UniProt Q42656). Put plainly: Counterscreen for Glucocerebrosidase Inhibitors: qHTS Assay for Coffee Bean alpha-Galactosidase at pH 4.5 (AID 957).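 Also: plate controls were enzyme alone for no effect and no enzyme for full effect.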 The note with it: purified coffee bean alpha-galactosidase, fluorogenic substrate; series mostly up to 76.9 µM. An outline of the steps: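 AC50 values derive from Hill-equation modeling of concentration-response data, normalized to no-enzyme and full-activity controls. The pH 4.5 citrate assay used 2 nM coffee bean enzyme and 80 uM fluorogenic substrate for 20 min.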

Assay [2] can be described thus: MultiTox-Fluor Cytotoxicity Assay - LYMP1-001 - Dead Cells (AID 946).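 Also: cells exposed to compound for 16 h.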 Also: potency is read from the fitted curve at half-maximal effect. The note with it: LYMP1-001 lymphoblastoid cells, dead-cell protease fluorescence; series mostly up to 92.2 µM. An outline of the steps: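 Seed 2500 LYMP1-001 cells/well, incubate 5 hr at 37 C; add compound, 16 hr at 37 C; add MultiTox-Fluor reagent, 60 min RT; read dead-cell fluorescence Ex/Em=485/520. Normalize to DMSO and 15 uM tetraoctylammonium bromide.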

The nature of assay [3]: MultiTox-Fluor Cytotoxicity Assay - LYMP1-002 - Live Cells (AID 955).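 Also: cells exposed to compound for 16 hours.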 Also: potency is read from the fitted curve at half-maximal effect. To be noted: LYMP1-002 lymphoblastoid live-cell protease fluorescence viability; series mostly up to 46.1 µM. An outline of the steps:
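Cytotoxicity in the human lymphoblastoid line LYMP1-002 is measured as loss of live-cell protease activity after 16 h treatment in complete culture medium. AC50 is derived from Hill-equation fits of qHTS concentration-response data.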

Assay [4] can be described thus: MultiTox-Fluor Cytotoxicity Assay - LYMP1-003 - Dead Cells (AID 961).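 Also: cells exposed to compound for 16 h at 37 °C; nearly all actives have a fitted effect of over 70% in size.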 Also: potency is read from the fitted curve at half-maximal effect. The note with it: LYMP1-003 lymphoblastoid cells, dead-cell protease fluorescence; series mostly up to 92.2 µM. Summed up: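 LYMP1-003 lymphoblastoid, 2500 cells/well, 5 hr settle then 16 hr cpd at 37 C; MultiTox-Fluor reagent 60 min RT; Ex/Em 485/520 dead-cell signal; norm. DMSO = 0%, 15 uM tetraoctylammonium bromide = 100%; Hill AC50.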

A short description of assay [5]: Cell Viability - LYMP1-003 - Assay at 24 hr (AID 963). Also: potency is read from the fitted curve at half-maximal effect. The note with it: LYMP1-003 lymphoblastoid cell viability; series mostly up to 92.2 µM. Summed up: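 Acute toxicity in LYMP1-003 lymphoblastoid cells: 24 hr compound treatment at 37 C, ATP measured with CellTiter-Glo after 30 min at room temperature. AC50 derived by fitting the Hill equation to qHTS titrations.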

The nature of assay [6]: Cell Viability - LYMP1-003 - Assay at 40 hr (AID 964). Also: nearly all actives have a fitted effect of over 60% in size. Also: potency is read from the fitted curve at half-maximal effect. To be noted: LYMP1-003 lymphoblastoid viability; series mostly up to 92.2 µM. Summed up: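 This qHTS cytotoxicity screen treats human lymphoblastoid cells (LYMP1-003) with compounds for 40 hr and quantifies cellular ATP via luciferase luminescence.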
Assay [7] in a line: Cell Viability - LYMP2-003 (AID 965).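 Also: cells exposed to compounds for 24 h before reading; nearly all actives have a fitted effect of over 50% in size.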 Also: potency is read from the fitted curve at half-maximal effect. The note with it: LYMP2-003 lymphoblastoid cell viability; series mostly up to 92.2 µM. Summed up: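 qHTS, human lymphoblastoid line, 2500 cells/well, complete medium. 24 h drug, 37 C. ATP-based luminescent readout; Hill-fit AC50.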
Assay [8] in a line: Cell Viability - LYMP2-004 (AID 966). Also: nearly all actives have a fitted effect of over 65% in size. Also: potency is read from the fitted curve at half-maximal effect. The note with it: LYMP2-004 lymphoblastoid cell viability, qHTS; series mostly up to 92.2 µM. Summed up: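 Acute toxicity is scored as a concentration-dependent drop in intracellular ATP, quantified by luciferase luminescence, in human lymphoblastoid cells exposed to compound for 24 hr. AC50 derives from Hill-equation modelling.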
For assay [9], the target named is Muscarinic acetylcholine receptor M1 (Rattus norvegicus) (UniProt P08482). Kind of assay: qHTS Assay for Antagonists of Acetylcholine Muscarinic M1 Receptor: Kinetic Measurement of Intracellular Calcium Response (AID 943). Also: potency is read from the fitted curve at half-maximal effect; nearly all actives have a fitted effect of over 75% in size. To be noted: M1-expressing cells, kinetic intracellular calcium fluorescence; series mostly up to 35.3 µM. An outline of the steps:
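Intracellular calcium flux, recorded with Fluo-4 in a kinetic plate reader, served as signal; the response to carbachol at EC80 (100 nM final) was taken as maximal over minimal fluorescence after a 10 min compound pre-incubation in rat M1-CHO cells.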

The target is the same in assay [10]. Kind of assay: qHTS Assay for Antagonists of Acetylcholine Muscarinic M1 Receptor: Measurement of IP-One Response (AID 944). Also: potency is read from the fitted curve at half-maximal effect; nearly all actives have a fitted effect of over 75% in size. To be noted: CHO-M1 cells, IP-One HTRF, antagonist mode; series mostly up to 46.1 µM. An outline of the steps:
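Steps: plate transfected CHO-M1 cells overnight; add test compound, 10 min; add carbachol (200 nM, EC80) in stimulation buffer with LiCl; incubate 30 min; add labelled IP1 tracer and anti-IP1 antibody in lysis buffer; read HTRF after 10 min.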

Assay [11] deals with Cytochrome P450 2C19 (Homo sapiens) (UniProt P33261). Put plainly: qHTS Assay for Inhibitors and Substrates of Cytochrome P450 2C19 (AID 899). Also: nearly all actives have a fitted effect of over 60% in size. Also: potency is read from the fitted curve at half-maximal effect. To be noted: recombinant CYP2C19, luciferin-H EGE luminescence; series mostly up to 57.1 µM. Summed up:
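Signal comes from luciferase acting on luciferin released by CYP2C19-mediated hydroxylation of Luciferin-H EGE, 10uM (KM). Assay mix: 5nM enzyme, 50mM KPO4; 60 min at 37C with NADPH regeneration. Data normalized against 57uM ketoconazole.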

Assay [12] is described as follows: qHTS Assay for Identification of Small Molecule Agonists for Thrombopoietin (TPO) Signaling Pathway (AID 917). Also: % is scaled to controls: 0 for no effect and ±100 for the full control effect. To be noted: TPO signaling pathway reporter cells, agonist qHTS; series mostly up to 38.5 µM. Summed up: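 IL-3-dependent murine pro-B Ba/F3 cells, stably transfected with human TPO receptor and GpIIb-promoter luciferase, are incubated 24 hrs at 37 C with test compound and 26 pM TPO; luciferase signal is read after 10 min at room temperature.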

The target in assay [13] is Pyruvate kinase (Leishmania mexicana) (UniProt Q27686). Put plainly: qHTS Validation Assay for Inhibitors of Leishmania Mexicana Pyruvate Kinase (AID 945).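 Also: 0% = DMSO only neutral control wells.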 To be noted: purified L. mexicana pyruvate kinase, enzyme activity, E451W mutant enzyme; series mostly up to 57.5 µM. An outline of the steps:
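The enzyme is a highly purified E451W mutant of LmPYK used at 0.2 nM. It converts 0.5 mM PEP and 0.1 mM ADP over 1 h at room temperature; product ATP is quantified by luciferase luminescence relative to DMSO controls.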

Assay [14] deals with Pyruvate kinase PKM (Homo sapiens) (UniProt P14618). Kind of assay: qHTS Assay for Activators of Human Muscle Pyruvate Kinase (AID 954; active = well fitted curve in the direction sought with a large enough effect, not every such curve was filed as active;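 also: 0% = uninhibited enzyme and -100% = no enzyme or full thiadiazolimine inhibition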). To be noted: purified human muscle pyruvate kinase, luciferase-coupled luminescence, 1 h; series mostly up to 57.5 µM. An outline of the steps: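 Reaction: 0.1 nM purified PKM2 with 0.5 mM phosphoenolpyruvate and 0.1 mM ADP, room temperature, 1 h. Readout: luciferase-based ATP luminescence after stop reagent. Activators judged against a 0.3 nM enzyme column.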

Assay [15] in a line: Cell Viability - LYMP2-001 (AID 921).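 Also: cells exposed to compound for 24 h at 37 °C; nearly all actives have a fitted effect of over 70% in size.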 Also: potency is read from the fitted curve at half-maximal effect. To be noted: LYMP2-001 lymphoblastoid cell viability; series mostly up to 92.2 µM. An outline of the steps:
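A lymphoblastoid cell line of human origin was treated with library compounds across a concentration series for 24 hours, and viable cell number was estimated from ATP-driven luciferase light output. Hill modeling gave AC50.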

The nature of assay [16]: MultiTox-Fluor Cytotoxicity Assay - LYMP1-001 - Live Cells (AID 947).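 Also: 0% = DMSO only and full inhibition = tetraoctylammonium bromide control.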 To be noted: LYMP1-001 lymphoblastoid cells, live-cell protease fluorescence viability; series mostly up to 92.2 µM.
A short description of assay [17]: Cell Viability - LYMP1-002 - Assay at 16 hr (AID 948).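 Also: 0% = DMSO alone and full effect = 92 µM tetraoctylammonium bromide.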 To be noted: LYMP1-002 lymphoblastoid cell viability; series mostly up to 92.2 µM. An outline of the steps: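 In this qHTS, lymphoblastoid LYMP1-002 cells (human) receive compounds for 16 hr at 37 C. Viability is taken from CellTiter-Glo ATP luminescence, and AC50 derives from standard Hill fits.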
A short description of assay [18]: MultiTox-Fluor Cytotoxicity Assay - LYMP1-002 - Dead Cells (AID 960).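 Also: cells exposed to compound for 16 h at 37 °C; nearly all actives have a fitted effect of over 60% in size.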 The note with it: LYMP1-002 lymphoblastoid cells, dead-cell protease fluorescence; series mostly up to 46.1 µM. An outline of the steps: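 Acute cytotoxicity in a human lymphoblastoid line is scored as rising dead-cell protease signal after 16 hr exposure at 37 C, measured fluorometrically (485/520).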

Assay [19] in a line: MultiTox-Fluor Cytotoxicity Assay - LYMP1-003 - Live Cells (AID 962).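 Also: cells exposed to compound for 16 hours at 37 °C; 0% = DMSO only and full loss = 92 µM tetraoctylammonium bromide; cytotoxic hits lower the live-cell protease signal.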 The note with it: LYMP1-003 lymphoblastoid cells, MultiTox-Fluor live-cell protease fluorescence; series mostly up to 92.2 µM. An outline of the steps: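 Cells plated at 2500 per well and incubated 5 hr; compounds added and incubated 16 hr at 37 C; MultiTox-Fluor reagent added for 60 min at room temperature; fluorescence of liberated AFC measured at 405/510 nm.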

The nature of assay [20]: qHTS Assay for Identification of Small Molecule Agonists for Hypoxia Response Element Signaling Pathway (AID 914; active = well fitted activation curve with a large enough effect in the signal ratio, with a control signal flat, not every such curve was filed as active; the % refers to the signal ratio; also: % of control where 0% means no effect). To be noted: ME-180 (cervical carcinoma) HRE-bla reporter, beta-lactamase ratio, CoCl2, 17 h; stronger effect = higher value. An outline of the steps:
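Cells were plated overnight, pin-dosed with compound in a titration series, co-stimulated with EC50 CoCl2 and incubated 17 hours at 37 degrees Celsius. CCF4 substrate was then loaded, and AC50 values came from the 460nm/530nm ratio.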

Chain of Pyruvate kinase (Leishmania mexicana) (Q27686 2-499 E452W): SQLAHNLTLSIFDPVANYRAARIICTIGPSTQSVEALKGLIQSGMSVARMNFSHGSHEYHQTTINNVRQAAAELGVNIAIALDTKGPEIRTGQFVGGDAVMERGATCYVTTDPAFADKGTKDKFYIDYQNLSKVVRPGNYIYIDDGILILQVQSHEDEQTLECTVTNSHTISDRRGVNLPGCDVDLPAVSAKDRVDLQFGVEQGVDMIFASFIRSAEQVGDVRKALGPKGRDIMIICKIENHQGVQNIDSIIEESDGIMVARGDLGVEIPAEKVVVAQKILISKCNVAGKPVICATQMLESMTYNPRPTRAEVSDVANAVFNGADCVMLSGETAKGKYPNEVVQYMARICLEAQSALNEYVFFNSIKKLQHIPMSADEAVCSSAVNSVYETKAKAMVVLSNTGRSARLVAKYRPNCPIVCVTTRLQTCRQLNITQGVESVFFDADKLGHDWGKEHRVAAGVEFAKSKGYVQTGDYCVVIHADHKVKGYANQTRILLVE
Chain of Pyruvate kinase PKM (Homo sapiens) (P14618 whole entry, looked up): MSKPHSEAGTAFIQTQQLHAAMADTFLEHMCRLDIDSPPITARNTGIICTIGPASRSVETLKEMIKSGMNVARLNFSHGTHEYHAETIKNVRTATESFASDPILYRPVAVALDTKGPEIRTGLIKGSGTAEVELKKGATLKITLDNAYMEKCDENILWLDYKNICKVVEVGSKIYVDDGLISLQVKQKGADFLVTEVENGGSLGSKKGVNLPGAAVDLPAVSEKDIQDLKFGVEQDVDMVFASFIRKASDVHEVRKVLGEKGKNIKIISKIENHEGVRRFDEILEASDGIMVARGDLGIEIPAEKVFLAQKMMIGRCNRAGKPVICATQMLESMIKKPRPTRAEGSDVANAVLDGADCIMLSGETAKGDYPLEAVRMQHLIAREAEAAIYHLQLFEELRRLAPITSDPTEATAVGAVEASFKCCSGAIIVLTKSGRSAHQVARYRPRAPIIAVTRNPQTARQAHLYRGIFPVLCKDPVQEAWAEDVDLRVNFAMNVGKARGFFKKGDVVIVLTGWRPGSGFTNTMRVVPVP
Chain of Alpha-galactosidase (Coffea arabica) (Q42656 whole entry, looked up): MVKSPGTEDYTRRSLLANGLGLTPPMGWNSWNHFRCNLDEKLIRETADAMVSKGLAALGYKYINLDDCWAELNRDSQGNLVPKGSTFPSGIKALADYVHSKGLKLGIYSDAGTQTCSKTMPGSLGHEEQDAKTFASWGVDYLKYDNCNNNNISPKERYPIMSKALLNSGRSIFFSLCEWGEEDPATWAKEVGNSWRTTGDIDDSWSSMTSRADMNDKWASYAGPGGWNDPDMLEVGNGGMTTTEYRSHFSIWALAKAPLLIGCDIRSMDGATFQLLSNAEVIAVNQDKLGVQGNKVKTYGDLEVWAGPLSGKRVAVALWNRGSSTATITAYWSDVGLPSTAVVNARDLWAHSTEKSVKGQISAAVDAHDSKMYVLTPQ
Chain of Muscarinic acetylcholine receptor M1 (Rattus norvegicus) (P08482 whole entry, looked up): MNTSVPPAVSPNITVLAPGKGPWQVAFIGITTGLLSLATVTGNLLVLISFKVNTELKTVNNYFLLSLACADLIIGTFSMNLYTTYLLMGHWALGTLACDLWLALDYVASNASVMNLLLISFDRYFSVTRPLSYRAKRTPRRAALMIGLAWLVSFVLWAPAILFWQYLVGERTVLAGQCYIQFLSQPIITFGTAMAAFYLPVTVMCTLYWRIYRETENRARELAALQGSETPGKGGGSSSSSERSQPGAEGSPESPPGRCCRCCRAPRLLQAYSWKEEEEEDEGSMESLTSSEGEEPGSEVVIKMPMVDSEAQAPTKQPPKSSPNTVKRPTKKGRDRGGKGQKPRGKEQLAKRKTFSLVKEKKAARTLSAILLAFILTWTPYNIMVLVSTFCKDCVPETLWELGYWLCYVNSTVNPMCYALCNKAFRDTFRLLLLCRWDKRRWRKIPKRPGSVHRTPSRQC
Chain of Cytochrome P450 2C19 (Homo sapiens) (P33261 whole entry, looked up): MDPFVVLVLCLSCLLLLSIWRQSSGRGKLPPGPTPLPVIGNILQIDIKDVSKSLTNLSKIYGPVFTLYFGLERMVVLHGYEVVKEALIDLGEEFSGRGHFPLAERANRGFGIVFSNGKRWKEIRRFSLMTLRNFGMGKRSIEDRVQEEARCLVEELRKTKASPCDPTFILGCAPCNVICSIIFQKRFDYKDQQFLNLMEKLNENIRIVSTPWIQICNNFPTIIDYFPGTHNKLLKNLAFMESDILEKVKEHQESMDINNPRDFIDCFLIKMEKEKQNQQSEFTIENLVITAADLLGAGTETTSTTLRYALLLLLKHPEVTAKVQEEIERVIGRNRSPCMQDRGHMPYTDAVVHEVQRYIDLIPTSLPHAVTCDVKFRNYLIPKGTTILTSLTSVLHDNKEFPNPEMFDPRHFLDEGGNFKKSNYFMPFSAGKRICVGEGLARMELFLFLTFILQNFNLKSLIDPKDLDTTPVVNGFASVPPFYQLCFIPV

Regarding `Nc1ccn([C@H]2CC[C@@H](CO)O2)c(=O)n1`, the outcome in assay [1] was inactive.
For `CC1=C(C)C(=O)C(CCCCC#CCCCC#CCO)=C(C)C1=O`, the outcome in assay [1] was inactive.
As to `COC(=O)C1=C(C)NC(C)=C(C(=O)OC)C1c1ccccc1[N+](=O)[O-]`, the Potency in [2] was 50.1 µM (active); in assay [3], 31.6 µM (active); in assay [4], 50.1 µM (active); in [5] it was 50.1 µM (active); in [6], 39.8 µM (active); in assay [7] it was 50.1 µM (active). Moreover, in assay [8], the Potency was 31.6 µM (active). Further, the outcome in [1] was inactive.
`Cc1cc(C(C)(C)C)cc(C)c1CC1=NCCN1`: the Potency in assay [9] is 5.62 µM (active); in [10], 10 µM (active). Further, the outcome in [1] was inactive.
Consider `Nc1c2c(nc3ccccc13)CCCC2`, for which, in assay [1], the call was inactive.
Regarding `C=Cc1c(C)c2cc3[nH]c(cc4nc(cc5nc(cc1[nH]2)C(C)=C5CCC(=O)O)C(CCC(=O)O)=C4C)c(C)c3C=C`, in assay [1], the outcome was inactive.
Turning to `CCc1cccc(N(C)C(N)=Nc2cccc3ccccc23)c1`, in assay [1], the outcome was inactive.
Same read-out and setting: to `CCN(CC)CCOCCOC(=O)C1(c2ccccc2)CCCC1` belongs “inactive”.
On to `Oc1ccc(Cl)cc1Sc1cc(Cl)ccc1O`, for which the results for the Potency in assay [11] and in assay [6] were 79.4 nM (active) and 31.6 µM (active), respectively.
For `NC(=O)CN1CCCC1=O`, the result in assay [12], in assay [13], in assay [14] and in assay [1] was inactive.
As to `NC(N)=NCCC[C@H](N)C(=O)O`, the Potency entry in assay [11] was “inactive”. The outcome in assay [1] was inactive.
Consider `COc1cc2c(cc1OC)-c1cc(=Nc3c(C)cc(C)cc3C)n(C)c(=O)n1CC2`, for which, in [1], the compound was classed as inactive.
As for `COc1ccc(C(=O)N2CCCC2=O)cc1`, the compound was classed as inactive in [12], in assay [13], in assay [14] and in [1].
In the case of `C[C@@H]1C[C@@H]([C@H](O)CC2CC(=O)NC(=O)C2)C(=O)[C@@H](C)C1`, the Potency was 1.26 µM (active) and 1.58 µM (active) in assay [15]; 50.1 µM (active) and inactive in assay [4]; 2 µM (active) and inactive in [6]. Besides, the Potency entry in [2], in [16], in assay [17], in [3] and in [5] was “inactive” each time.
As for `COP(=O)(OC)OC=C(Cl)Cl`, the Potency entry in assay [15], in assay [2], in assay [16], in [17], in assay [3] and in assay [18] was “inactive” in each case. Moreover, the Potency result in assay [19], in assay [5] and in assay [7] was “inactive” throughout. Also, the Potency in assay [6] was 6.31 µM (active) and inactive.
For the compound `Oc1c(Br)cc(Br)cc1Br`, the Potency entry in [15], in assay [2], in [16], in assay [17], in assay [3] and in assay [18] was “inactive” in each case. Besides, the Potency result in assay [4], in assay [19], in [5], in assay [6], in [7] and in assay [8] was “inactive” each time.
On to `NS(=O)(=O)c1cc2c(cc1Cl)NCNS2(=O)=O`, for which the outcome in [1] was inactive.
On to `C[C@]12CC[C@@H]3c4ccc(O)cc4CC[C@H]3[C@@H]1CCC2=O`, for which the call in assay [1] was inactive.
Turning to `Clc1ccc(Cn2c(CN3CCCC3)nc3ccccc32)cc1`, the result in [1] was inactive.
With `CN1[C@@H]2CC[C@H]1CC(OC(=O)c1c[nH]c3ccccc13)C2` (some centres undefined), the outcome in assay [1] was inactive.
On to `c1ccc2nc(N3CCNCC3)ccc2c1`, for which, in [20], the activation is -4.77% (inactive). The result in [12], in [13], in [14] and in assay [1] was inactive.

The record behind these values is PubChem BioAssay (NCATS).
